Screening results: PubChem BioAssay, several laboratories
COUP-TFII inh: NR2F2 transcriptional activity inhibitors, primary screen, cell-based, luciferase reporter, HEK293T, luminescence. COUP transcription factor 2 (Homo sapiens), P24468. HEK293T NGFI-A luciferase reporter. inhibition, % at 8.6 µM. hit rate 0.7% among 370,000;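 active = inhibition above a per-plate cutoff, mean inhibition of test wells between control levels plus 3 SD, cut at about 38% in these data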;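 note: cells cotransfected with COUP-TFII expression vector driving the NGFI-A reporter; 0% = median of COUP-TF2 test wells and 100% = reporter-only cells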
Target sequence (P24468 whole entry, looked up): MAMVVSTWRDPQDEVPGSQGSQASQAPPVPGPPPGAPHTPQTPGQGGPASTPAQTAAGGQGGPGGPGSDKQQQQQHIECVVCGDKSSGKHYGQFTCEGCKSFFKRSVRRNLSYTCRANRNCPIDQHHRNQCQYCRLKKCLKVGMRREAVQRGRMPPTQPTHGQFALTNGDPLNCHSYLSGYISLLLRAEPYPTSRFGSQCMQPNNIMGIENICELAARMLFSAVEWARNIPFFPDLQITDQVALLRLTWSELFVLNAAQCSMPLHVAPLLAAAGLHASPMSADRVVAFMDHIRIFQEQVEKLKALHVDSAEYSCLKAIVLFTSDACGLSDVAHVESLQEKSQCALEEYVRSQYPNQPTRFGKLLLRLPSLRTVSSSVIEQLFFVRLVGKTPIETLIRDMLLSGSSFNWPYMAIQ
SRC3 inh: SRC3 coactivator transcriptional activity inhibitors, primary screen, cell-based, luminescence; hit rate 0.17% among 360,000; inhibition, % at 3.6 µM; Nuclear receptor coactivator 3 (Homo sapiens), Q9Y6Q9; HEK293 GAL4-SRC3 luciferase reporter; AID 588352, 2011;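 active = inhibition above a per-campaign cutoff, the mean of all compounds plus 3 SD, cut at about 60% in these data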;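 note: 0% = DMSO-treated cells and 100% = gossypol-treated cells at 36 µM; higher means less SRC3-driven luciferase light from the GAL4 reporter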
NCOA2 inhibitor: inhibition of GAL4-SRC2 driven luciferase reporter, primary screen, SRC2 inhibitor project, cell-based, luminescence | HEK293 GAL4-SRC2 luciferase reporter | inhibition, % at 9 µM | hit rate 0.17% among 370,000;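 active = inhibition above the mean inhibition of all tested compounds plus 3 SD, set per campaign, cut at about 52% in these data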;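 note: 0% = DMSO treated cells and 100% = cells given Gossypol at 36 µM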
SRC1 inh: SRC1 coactivator transcriptional activity inhibitors, primary screen, cell-based, luminescence. Nuclear receptor coactivator 1 (Homo sapiens), Q15788. HEK293 GAL4-SRC1 luciferase reporter. inhibition, % at 3.6 µM. hit rate 0.12% among 360,000;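 active = inhibition above the campaign mean plus 3 SD, with each screening campaign given its own cutoff, cut at about 60% in these data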;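 note: 0% = DMSO treated cells and 100% = gossypol at 36 µM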
Efflux pump mplx: inhibitors of Candida efflux pumps in yeast, primary screen, S. cerevisiae, Nile Red, multiplex. S. cerevisiae Candida pump triplex. inhibition, % at 10 µM. hit rate 0.44% among 330,000. AID 485275, 2010;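 active = plate passing quality check with inhibition over a set limit, or well fluorescence over plate mean plus 4 SD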;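 note: Nile Red retained in pooled yeast measured as flow cytometry median fluorescence; 0% = buffer negative control and 100% = Enniatin B positive control; higher means more Nile Red kept so more efflux inhibition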
LRH-1 inv ag: LRH-1 (NR5A2) inverse agonists, primary screen, cell-based, luminescence, HEK293T, StAR-luciferase reporter; LRH-1 transfected, 24 h; inhibition, % at 3.6 µM; hit rate 0.13% among 360,000; AID 602396, 2012;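 active = inhibition above the mean inhibition of all tested compounds plus 3 SD, cut at about 73% in these data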;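 note: 0% = DMSO wells and 100% = reporter-only cells lacking LRH-1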
Yeast cmpd fluor: counter-screen for efflux pump inhibitors: compound fluorescence; hit rate 4% among 1,700; S. cerevisiae AD/pABC3, flow cytometry; shares compounds with Efflux pump mplx; fluorescence ratio to DMSO, % at 10 µM;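 active = fluorescence ratio to DMSO above its plate's cutoff, the plate mean ratio plus 5 SD, cut at about 210% in these data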;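 note: unstained yeast with no Nile Red so the signal is compound autofluorescence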
CaMdr1 efflux inh: inhibitors of Candida albicans Mdr1 efflux, confirmation, flow cytometry, singleplex, Cherry Pick1 set | S. cerevisiae AD/CaMDR1, Nile Red efflux | inhibition, % at 10 µM | hit rate 1% among 1,700 | AID 588518, 2011 | shares compounds with Efflux pump mplx; in the data active = inhibition above about 26%;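 note: 0% = DMSO vehicle and 100% = reference inhibitor; higher means more Nile Red retained so more efflux inhibition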
CaCdr2 efflux inh: inhibitors of Candida albicans Cdr2 efflux pump, confirmation, S. cerevisiae AD/CaCDR2, flow cytometry, cherry pick 1, singleplex; shares compounds with Efflux pump mplx; Nile Red retention; Nile Red retention ratio vs DMSO, % at 10 µM; hit rate 4% among 1,700; in the data active = Nile Red retention ratio vs DMSO above about 190%;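 note: higher ratio means more blocking of Cdr2 efflux of the dye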
CaCdr1 efflux inh: inhibitors of Candida albicans Cdr1 efflux pump, confirmation, S. cerevisiae AD/CaCDR1, flow cytometry, cherry pick 1, singleplex; shares compounds with Efflux pump mplx; Nile Red efflux; inhibition, % at 10 µM; hit rate 1% among 1,700; AID 588522, 2011;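 active = inhibition above the screen-wide mean plus twice its standard deviation, cut at about 32% in these data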
* = called active by the depositor; · = not tested or not shown; + = active, no number. This is a sample that favours compounds with a hit; in the whole collection about 1.2% have one here.

SMILES	COUP-TFII inh	SRC3 inh	NCOA2 inhibitor	SRC1 inh	Efflux pump mplx	LRH-1 inv ag	Yeast cmpd fluor	CaMdr1 efflux inh	CaCdr2 efflux inh	CaCdr1 efflux inh
Cn1ccc(NC(=O)c2ccc(Cl)cc2)n1	-23	-27	-11	-48	151*	-85	106	0	100	0
O=C(CSc1ncccc1C(=O)O)NC1CCCCCCC1	-2	21	1	11	0	8	·	·	·	·
O=C(C/C=N/OCc1ccc(Cl)cc1Cl)c1ccc(Cl)cc1	4	9	3	-10	0	-7	·	·	·	·
CC1Cc2ccccc2N1CC(=O)Nc1ccc2c(c1)OCO2 (centres undefined)	12	3	12	11	12*	4	134	1	104	1
O=C(O)c1cccc(CN2C(=O)CSC2=O)c1	-3	1	-12	-9	0.9*	-7	84	0	87	0
Cc1ccccc1OCCC(=O)OCC(=O)c1c(N)n(CC(C)C)c(=O)n(C)c1=O	-7	6	18	-6	6.2*	4	99	0	96	0
NC1=NC[C@@H](Cc2ccc(O)cc2)N1CCc1cccc2ccccc12	-9	2	-12	-7	0	17	94	0	91	0
CCOC(=O)N1CCN(C(=O)CSCC(=O)Nc2nc(-c3ccc(OC)cc3)cs2)CC1	-11	-8	-27	-9	0	-31	·	·	·	·
COc1ccc(-c2nsc(C(=O)N(c3ccc(F)cc3)C(C(=O)NC3CCCC3)c3ccc(OC)cc3)c2N)cc1 (centres undefined)	2	18	-6	2	0.3*	9	107	0	106	0
c1ccc(C[C@H]2CN=C(Nc3ccccc3)N2CCC2CCCC2)cc1	0	12	-12	0	0	15	·	·	·	·
CN(C)C(=O)CSc1nc2ccc(N3C(=O)c4ccccc4C3=O)cc2s1	-6	15	5	-7	0.7*	18	90	0	100	0
COc1ccc(OC)c(NC(=O)CSc2nc3ccccc3c(=O)n2CCNC(C)=O)c1	-7	10	16	-8	0.6*	17	101	0	98	0
Cc1cc(C=C2C(=O)c3ccccc3C2=O)c(C)n1-c1ccc(C(=O)O)cc1	7	-6	-14	3	0	12	·	·	·	·
Cc1ccccc1NC(=S)NCc1ccccc1	5	-3	3	-13	8.9*	-14	95	0	112	0
O=C(O)c1ccc(N2C(=O)/C(=C/c3ccc(-c4ccc([N+](=O)[O-])cc4)o3)C=C2c2ccccc2)cc1	·	-3	·	0	4.7*	-3	734*	2	+	2
CCCCCCCC(=O)Nc1cc(C(=O)NCCC)ccc1N1CCC2(CC1)CC(c1ccccc1)=NO2	8	3	20	1	0.9*	1	117	0	116	0
CCCc1nc2ccc(NC(=O)c3cccs3)cc2c(=O)n1Cc1ccc(Cl)cc1	-19	-8	-13	-2	0	-1	·	·	·	·
Cc1cc(NS(=O)(=O)c2ccc(NC(=O)CCN3C(=O)c4ccccc4C3=O)cc2)no1	·	10	·	10	0.9*	-3	99	0	99	0
CCN(CC)c1ccc2cc(-c3nc(-c4ccc(OC)cc4)cs3)c(=O)oc2c1	-10	·	-50	·	6.0*	·	640*	1	732*	2
COc1ccc2oc(/C=C/N(C)C)c(C(=O)c3ccc(Cl)cc3)c2c1	0	-16	-4	4	0	-2	·	·	·	·
COc1ccc(OC)c(S(=O)(=O)NC(C)c2ccc(-n3ccnc3)cc2)c1 (centres undefined)	-14	18	-23	-3	0	-13	·	·	·	·
O=C1CCC(C(=O)OCC(=O)c2ccccc2)N1 (centres undefined)	-5	6	4	11	0	-2	·	·	·	·
Nc1ccc(C(=O)N/N=C/c2sc(N3CCOCC3)nc2-c2ccccc2)cc1	-27	6	-18	-14	0	1	·	·	·	·
O=c1c2ccccc2nnn1Cc1ccccn1	-7	17	-35	-6	8.2*	-3	100	0	98	0
Cc1cc(C(N)=O)c2ccccc2n1	9	17	-2	8	0	0	·	·	·	·
SMILES	COUP-TFII inh	SRC3 inh	NCOA2 inhibitor	SRC1 inh	Efflux pump mplx	LRH-1 inv ag	Yeast cmpd fluor	CaMdr1 efflux inh	CaCdr2 efflux inh	CaCdr1 efflux inh
COc1cccc(CNC(=O)[C@@H]2CCCN2C(=O)[C@@H]2CCCN2C(=O)c2cccc(Cl)c2)c1	1	·	31	·	·	-1	·	·	·	·
Cc1ccc(S(=O)(=O)N2CCOCC2)cc1NC(=O)COC(=O)Cc1cccs1	5	10	-7	-2	0	10	·	·	·	·
Cc1ccc(-n2nc3c(=O)n(CCCC(=O)NCc4ccccc4C)nc(C)c3c2C)cc1	17	8	0	8	0	8	·	·	·	·
COc1ccc(C2CC(c3ccccc3C(F)(F)F)=NN2c2ccc(S(N)(=O)=O)cc2)cc1 (centres undefined)	-23	-12	12	0	56*	-11	93	0	114	0
COc1ccc2cc(C#N)c(N3CCN(Cc4nnnn4CCC(C)C)CC3)nc2c1	31	4	-12	-18	0.7*	15	118	0	116	0
O=C(O)c1cc(NS(=O)(=O)c2ccc(N3CCCCC3)c([N+](=O)[O-])c2)cc(C(=O)O)c1	1	9	-11	4	11*	18	103	0	107	0
CCO[C@@H]1OC(C(=O)Nc2ccccc2)=C[C@H](c2ccc(Br)cc2)[C@H]1CCCO	2	4	-2	3	0.8*	-21	100	0	121	0
O=C(/C=C/c1ccccc1[N+](=O)[O-])NCCc1ccc(F)cc1	3	-9	14	-7	0.4*	-13	88	0	184	0
